Among the data in the supplement of paper PMC13380429 are morphology score values, retold here.

In the test the test system is Vero E6 infected with SARS-CoV-2. As to the kind of experiment: morphology score (similarity to uninfected cells); higher = more like uninfected cells. The settings on record: 24 h.
With `CCNCC(O)c1cccc(O)c1` (stereo not drawn) [etilefrine] (10 µM), the morphology score amounted to 0.131.

In turn, `O=C1COc2nccc(-c3ccccc3F)c2CN1Cc1cc(C(F)(F)F)cc(C(F)(F)F)c1` (10 µM) had a morphology score of -0.194.

On to `CC(C)n1c(=O)n(C(=O)N[C@H]2C[C@H]3CC[C@@H](C2)N3C)c2ccccc21` (10 µM), for which the morphology score amounted to 0.0156.

As to `CS(=O)(=O)c1ccc(Oc2cc(F)cc(C#N)c2)c2c1[C@H](O)C(F)(F)C2` (10 µM), the morphology score stood at 0.0223.

`C[N+](C)(C)CCOP(=O)(O)OC[C@H](O)CO` [choline-alfoscerate] (10 µM) returned a morphology score of 0.0475.

The compound `Cc1cc2nc3c(=O)[nH]c(=O)nc-3n(C[C@H](O)[C@H](O)[C@H](O)CO)c2cc1C` [riboflavin] (10 µM) had a morphology score of 0.208.

For the compound `NCCNCCNCCN` [trientine] (10 µM), the morphology score was -0.00487.

`COc1ccccc1OCC(O)COC(N)=O` (stereo not drawn) [methocarbamol] (10 µM) registered a morphology score of 0.0924.

`Cc1cc(-c2ccccc2)nnc1NCCN1CCOCC1` [minaprine] (10 µM) registered a morphology score of 0.145.

The compound `CCC(=O)NS(=O)(=O)c1ccc(-c2c(-c3ccccc3)noc2C)cc1` [parecoxib] (10 µM) returned a morphology score of 0.0867.

As to `C/C=C1\[C@H]2C=C(C)C[C@]1(N)c1ccc(=O)[nH]c1C2` [(-)-Huperzine A] (10 µM), the morphology score was -0.118.

The compound `CC(=O)O[C@H]1C(=O)[C@@]2(C)[C@H]([C@H](OC(=O)c3ccccc3)[C@]3(O)C[C@H](OC(=O)[C@H](O)[C@@H](NC(=O)c4ccccc4)c4ccccc4)C(C)=C1C3(C)C)[C@]1(OC(C)=O)CO[C@@H]1C[C@@H]2O` [paclitaxel] (10 µM) returned a morphology score of 0.00639.

In turn, `CCCCn1ccc(N2CCC(c3ccccc3)CC2)c(Cl)c1=O` (10 µM) came in with a morphology score of -0.265.

As for `CC(=O)/N=c1/sc(S(N)(=O)=O)nn1C` [methazolamide] (10 µM), the morphology score was -0.0286.

On to `CC1CCN(CCCC(=O)c2ccc(F)cc2)CC1` [melperone] (10 µM), for which the morphology score was 0.389.

As for `CS(=O)(=O)c1ccc(-c2cn3ccccc3n2)cc1` [zolimidine] (10 µM), the morphology score is 0.211.

In the case of `CN1CC(=O)N=C1NC(=O)Nc1cccc(Cl)c1` [fenobam] (10 µM), the morphology score is -0.115.

With `N[C@H](C(=O)O)c1ccc(O)c(C(=O)O)c1` [3-carboxy-4-hydroxyphenylglycine-(S)] (10 µM), the morphology score came out at 0.115.

With `N[C@@H](CCC(=O)N[C@@H](CS)C(=O)NCC(=O)O)C(=O)O` [glutathione] (10 µM), the morphology score was -0.0349.

In turn, `CON(C)C(=O)[C@H](O)[C@H](Cc1ccccc1)NC(=O)c1cc2cc(Cl)ccc2[nH]1` (10 µM) yielded a morphology score of 0.109.

Take `CSc1ccccc1Nc1nc(N2CCNCC2)nc2c(NCC3CC3)ncnc12` (0.833333 µM): the morphology score was determined as 0.166.

Regarding `CN1c2c([nH]c(N)nc2=O)NC[C@@H]1CNc1ccc(C(=O)N[C@@H](CCC(=O)O)C(=O)O)cc1` [metafolin] (10 µM), the morphology score came to 0.0144.

For the compound `C1COC(NC(C2CC2)C2CC2)=N1` [rilmenidine] (10 µM), the morphology score was -0.0313.

`CN1CCCN=C1COC(=O)C(O)(c1ccccc1)C1CCCCC1` (stereo not drawn) [oxyphencyclimine] (10 µM) gave a morphology score of 0.0243.

Take `COc1ccc(-c2ccc3c(N4CCOC[C@@H]4C)nc(N4CCOC[C@@H]4C)nc3n2)cc1CO` (0.833333 µM): the morphology score was -0.0692.

For the compound `CC1=NN=C(c2ccc(N)cc2)c2cc3c(cc2C1)OCO3` (10 µM), the morphology score is -0.0987.

For `c1ccc2c(c1)CCCC2C1=NCCN1` (stereo not drawn) [tetrahydrozoline] (0.833333 µM), the morphology score amounted to 0.00054.

With `CC(=O)O[C@H]1C[C@@H]2CC[C@@H]3[C@H](CC[C@@]4(C)[C@H]3C[C@H]([N+]3(C)CCCCC3)[C@@H]4OC(C)=O)[C@@]2(C)C[C@@H]1[N+]1(C)CCCCC1` [pancuronium] (10 µM), the morphology score was 0.254.

In the case of `CC[C@H]1[C@@H]2C[C@H]3[C@@H]4N(C)c5ccccc5[C@]45C[C@@H]([C@@H]2[C@H]5O)N3[C@@H]1O` [ajmaline] (10 µM), the morphology score was -0.0982.

As for `C[C@@]1(F)[C@H](O)[C@@H](CO)O[C@H]1n1ccc(N)nc1=O` (10 µM), the morphology score amounted to 0.0439.

`CSCC[C@H](NC(=O)[C@H](Cc1ccccc1)NC(=O)CNC(=O)CNC(=O)[C@@H](N)Cc1ccc(O)cc1)C(=O)O` [metenkephalin] (10 µM): the morphology score amounted to 0.247.

Compound `CNC(=O)ON(C(C)=O)C(=O)NC` [caracemide] (10 µM) displayed a morphology score of 0.0974.

The compound `CCCn1c(=O)c2[nH]c(-c3cnn(Cc4cccc(C(F)(F)F)c4)c3)nc2n(CC)c1=O` (10 µM) came in with a morphology score of 0.163.
